We go through 27 compounds from PubChem BioAssay AID1032 (The Scripps Research Institute Molecular Screening Center, 2008).

Screen size: about 200,000 compounds; about 670 (0.34%) were called active. No stated cut-off is given here; in the data, active means activation above about 22%; inactive means the rest. For the sample, actives were picked, then their nearest neighbours and some compounds at random.

Chain of Peroxisome proliferator-activated receptor gamma (Homo sapiens) (P37231 whole entry, looked up, the tested form may be a part): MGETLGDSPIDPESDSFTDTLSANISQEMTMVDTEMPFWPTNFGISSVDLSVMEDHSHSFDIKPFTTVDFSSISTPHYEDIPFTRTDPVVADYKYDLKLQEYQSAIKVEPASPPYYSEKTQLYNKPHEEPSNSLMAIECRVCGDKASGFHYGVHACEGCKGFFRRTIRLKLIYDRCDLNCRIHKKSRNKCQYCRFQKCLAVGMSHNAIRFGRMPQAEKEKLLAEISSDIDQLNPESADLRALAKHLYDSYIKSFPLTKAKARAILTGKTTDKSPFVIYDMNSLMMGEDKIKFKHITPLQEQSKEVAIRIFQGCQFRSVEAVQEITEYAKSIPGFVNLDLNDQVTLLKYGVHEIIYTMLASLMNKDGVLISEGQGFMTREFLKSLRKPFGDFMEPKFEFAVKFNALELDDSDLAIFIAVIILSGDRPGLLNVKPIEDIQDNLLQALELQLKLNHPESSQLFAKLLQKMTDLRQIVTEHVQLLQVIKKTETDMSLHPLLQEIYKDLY

The assay addresses Peroxisome proliferator-activated receptor gamma (Homo sapiens) (UniProt P37231). Kind of assay: agonists of PPARg-SRC-2 recruitment, primary screen, biochemical, HTS (AID 1032).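 Further: 0% = vehicle and 100% = reference agonist.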 The following applies: PPARgamma LBD-SRC-2 recruitment, at 8 µM, active compounds read high.
Consider `COc1ccc(CC(=O)N2N=C(C)CC2(O)C(F)(F)F)cc1` (configuration not stated), for which the activation is 4.95% (inactive). Next, `CCN(CCCNC(=O)CSc1cc(=O)n(C)c2cc(Cl)ccc12)Cc1ccccc1`: 26.1% (active); `Cc1nc2ccccc2cc1OCc1ccc(F)cc1`: 4.89% (inactive); `Cc1ccc(S(=O)(=O)c2ccc(Cl)cc2)cc1S(=O)(=O)NC(C(=O)O)C(C)C` (configuration not stated): -4.99% (inactive). The figure for `COc1ccc(-c2nnco2)cc1OC` is -1.39% (inactive); for `O=C(CN(C(=O)c1csnn1)c1cccc(F)c1)NCc1ccc(F)cc1` it is -2.69% (inactive). Next, `CC(C)(C)C(=O)NC(NC(=S)Nc1ccc(S(N)(=O)=O)cc1)C(Cl)(Cl)Cl` (configuration not stated): -5.23% (inactive); `Cc1c(CN2CCC(CO)(CCOc3ccccc3)CC2)[nH]c2ccc(Cl)cc12`: 3.77% (inactive).

With `Cc1cc(C)c2nc(N3CCCC3)c(C#N)cc2c1`, the activation was 1.23% (inactive).

Consider `CCOC(=O)c1ccc(NC(=S)N2CCCC2)cc1`, for which the activation is -1% (inactive). The figure for `NC(=O)CSc1oc(-c2cccs2)nc1S(=O)(=O)c1ccccc1` is 36.9% (active).

On to `O=C(CSCc1ccc(Cl)cc1)N1CCCCC1`, for which the activation was 7.59% (inactive).

With `CCCC/S(C)=N/S(=O)(=O)c1ccc(C)cc1` (configuration not stated), the activation is 4.28% (inactive). Consider `Cn1c(-c2sc3cc(C(F)(F)F)cnc3c2-c2ccccc2)n[nH]c1=S`, for which the activation is 49.1% (active). Next, `CC1CC(C)CN(C(=O)CSc2ccsc2[N+](=O)[O-])C1` (configuration not stated): 0.24% (inactive); `C=CCC(C(=O)c1ccccc1)[N+](C)(C)CC=C` (configuration not stated): 1.14% (inactive); `Cc1cc(C(=O)CC#N)c(C)n1-c1c(C)n(C)n(-c2ccccc2)c1=O`: 3.36% (inactive).

As to `Cc1nccn1CCC1CCCCN1C(=O)CCc1nnc(-c2ccsc2)o1` (configuration not stated), the activation is -4.68% (inactive). The figure for `COc1ccc(O[C@H]2C=C[C@@H](c3ccccc3)O[C@@H]2CO/N=C/C[C@@H]2C=C[C@H](OC(C)=O)[C@@H](COC(C)=O)O2)cc1` is 1.19% (inactive). Next, `c1ccc(CSc2ncnc3c2sc2nc(N4CCOCC4)c4c(c23)CCCC4)cc1`: 96% (active); `CC(=O)Nc1ccc(Nc2c([N+](=O)[O-])cc(S(C)(=O)=O)cc2[N+](=O)[O-])cc1`: 6.76% (inactive). As to `CCc1nnc(NS(=O)(=O)c2ccc(N=Cc3c(C)[nH]n(-c4ccc(C)cc4)c3=O)cc2)s1`, the activation is 12.6% (inactive). For the compound `CS(=O)(=O)N1CCc2cc(C(=O)Nc3ccccc3)ccc21`, the activation was -4.48% (inactive).

For `S=c1[nH]cc(-c2ccc(Cl)cc2)n1-c1ccccc1`, the activation is 0.94% (inactive). Next, `Cn1c(CO)cnc1SCc1ccccc1`: 5.35% (inactive). For the compound `NC(=O)COc1ccc(C23CC4CC(CC(C4)C2)C3)cc1`, the activation was 13.6% (inactive). On to `COc1cccc(NCCC(=O)c2cccc([N+](=O)[O-])c2)c1`, for which the activation is 7.36% (inactive).
